The values that follow come from PubChem BioAssay AID2148 (The Scripps Research Institute Molecular Screening Center, 2009).

The campaign covered roughly 2,400 compounds. About 1,500 (62%) were called active. Cut-off read from the data, not from the text of the source: active = inhibition above about 22%; inactive = the rest. The set was probably picked from earlier hits. Shown is part of a subset that was picked to be rich in actives.

The test concerns the target Melanin-concentrating hormone receptor 1 (Homo sapiens) (UniProt Q99705). Nature of the test: MCHR1 antagonists in cells, counter-screen for GPR7 antagonist project, cell-based, fluorescence, human (AID 2148).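 Note: 0% = vehicle with agonist and 100% = vehicle without agonist.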 As to conditions: MCHR1-expressing cells, fluorescence antagonist assay; at 4.4 µM; active compounds read high.
Regarding `CCOc1ccc(-c2cc(C)[n+](CCN(CC)CC)c(-c3ccc(OCC)cc3)c2)cc1`, the inhibition was 46.5% (active). As for `COc1ccc(Br)cc1CNCCc1cccc(Cl)c1`, the figure is 44.1% (active); as for `CCOC(=O)C1(Cc2ccc(Cl)cc2)CCN(C(C)CCn2cccn2)CC1` (stereo not drawn), 26% (active).
